Hits are enriched below; roughly 3.8% of the tested compounds scored in any of these assays.
ATXN2 expr inh = reduces ATXN2 reporter expression in HEK-293 cells; HEK-293 ATXN2-luciferase reporter, luminescence, 24 h; Potency, µM (highest dose often 57 µM), most hits filed as inhibitors; hit rate 0.72% among 360,000; AID 1745845; further: nearly all actives have a fitted effect of over 55% in size
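ATXN2-luciferase reporter cells (luciferase flanked by upstream and downstream ATXN2 gene portions) were treated 24 h at 37 °C with compounds at up to 57 uM. SteadyGlo luminescence gave expression; GF-AFC fluorescence gave viability.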
HT1080 IDH1KD tx = toxicity to HT-1080 IDH1 knockdown cells (counter line). HT-1080 IDH1 knockdown viability, ATP luminescence, 48 h. Potency, µM (top dose mostly 46.1 µM), hits mostly cytotoxic. hit rate 2% among 360,000. AID 686971
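% activity derives from luminescence (CellTiter-Glo), normalised to DMSO and no-cell wells. HT-1080-IDH1KD cells, 750/well, had 48 h compound exposure at 37 °C.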
ATXN viability = reduces viability in counter-screen for ATXN expression inhibitors | S2 cells (HEK-293 line with an ATXN2-luciferase reporter) viability, CellTiter-Fluor protease fluorescence, 24 h | Potency, µM (top dose mostly 56.7 µM), hits mostly cytotoxic | hit rate 0.49% among 400,000; further: nearly all actives have a fitted effect of over 40% in size
TGFb SMAD3 inh = inhibitors of TGF-b signaling; HepG2 CAGA-GFP TGF-b/SMAD3 reporter, GFP fluorescence, 18 h; TGF-beta stimulated, 500 pg/mL final; Potency, µM (top dose mostly 46.1 µM), actives largely listed as inhibitors; hit rate 1.2% among 410,000; AID 588855; further: nearly all actives have a fitted effect of over 65% in size
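GFP signal (ex488/em500-530) from TGF-beta-stimulated HEPG2 CAGA-GFP cells, 500 pg/mL final, 18 h at 37 degrees C in DMEM plus 1% FBS, normalized to unstimulated and DMSO-stimulated controls.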
HT1080-NT tox = kills 2HG-producing HT-1080-NT fibrosarcoma cells; HT-1080-NT fibrosarcoma viability, CellTiter-Glo ATP luminescence, 48 h; Potency, µM (highest dose often 46.1 µM), hits mostly cytotoxic; hit rate 1.6% among 360,000; AID 686970;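 further: NT is the 2HG producing partner of a matched IDH1 knockdown line; nearly all actives have a fitted effect of over 55% in size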
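Toxicity toward the 2HG-producing NT line was scored as %Activity, normalised to DMSO and no-cell wells, from CellTiter-Glo luminescence after 48 hours' treatment.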
HepG2 viability = HepG2 cytotoxicity, counter-screen for TGF-b inhibitors; HepG2 CAGA-GFP viability, ATP luminescence, 18 h; Potency, µM (top dose mostly 46.1 µM), usual class: cytotoxic; hit rate 0.76% among 410,000; AID 588856
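CellTiter-Glo luminescence gave cytotoxicity after 18 hours at 37 degrees C. The cells were HepG2 CAGA-GFP in 1% FBS DMEM, stimulated with 500 pg/mL TGF-beta after compound addition. %Activity was normalised to no-cell wells (complete cell-killing) and DMSO (no toxicity), and curves were fitted and classified.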
Hits are given with their value; n = inactive; u = inconclusive; x = not tested or not shown; [ ] = dose if it differs, or a comment. The call rests on the fitted dose curve; in most records, active means well fitted curve in the direction sought with a large enough effect; inconclusive means small, poorly fitted or top-dose-only effect, or another doubt; inactive means no such curve, though single readings can be large; an effect the other way counts as inactive or inconclusive.

SMILES	ATXN2 expr inh	HT1080 IDH1KD tx	ATXN viability	TGFb SMAD3 inh	HT1080-NT tox	HepG2 viability
CC(C)OCCCNC(=O)c1c(N)n(Cc2cccs2)c2nc3ccccc3nc12	u	u	n	17.8µM	18.4µM	22.4µM
CCN(CC)C(=O)c1ccc(C2=CC3(CCNCC3)Oc3cccc(O)c32)cc1	n	x	x	x	x	x
O=C1CC(N2CCC(n3c(=O)[nH]c4ccccc43)CC2)C(=O)N1c1ccc(F)cc1 (centres undefined)	n	n	u	n	n	n
Cn1c(=O)oc2cc(S(=O)(=O)N3CCC(C(=O)N4CCc5ccccc5C4)CC3)ccc21	n	n	n	u	n	n
COc1cc([N+](=O)[O-])cc([N+](=O)[O-])c1N	x	x	x	n	x	n
C[C@H]1O[C@@H](O[C@H]2[C@@H](O)C[C@@H](O[C@H]3[C@@H](O)C[C@H](O[C@H]4CC[C@@]5(C)[C@H](CC[C@@H]6[C@@H]5CC[C@]5(C)[C@@H](C7=CC(=O)OC7)CC[C@]65O)C4)O[C@@H]3C)O[C@@H]2C)C[C@H](O)[C@@H]1O	x	x	x	0.316µM	x	n
N#CC1=C(N)C(C#N)(C#N)C(c2ccncc2)C2CN(C(=O)OCc3ccccc3)CC=C12 (centres undefined)	n	20.6µM	n	u	u	n
C[C@]12CC[C@H](O)C[C@H]1CC[C@@H]1[C@@H]2C[C@@H](O)[C@]2(C)[C@@H](C3=CC(=O)OC3)CC[C@]12O	u	0.82µM	u	10µM	2.06µM	n
O=C(NCCN1CCC2(CC1)C(=O)NCN2c1cccc(F)c1)c1ccc2ccccc2c1	12.6µM	20.6µM	31.6µM	x	14.6µM	x
Cc1[nH]ccc2c1[nH]c1cc(=O)ccc12	n	u	n	n	u	n
C[C@@H]1O[C@@H](O[C@@H]2C=C3CC[C@@H]4[C@@H](CC[C@]5(C)[C@H](c6ccc(=O)oc6)CC[C@@]45O)[C@@]3(C)CC2)[C@H](O)[C@H](O)[C@H]1O	0.0193µM	x	x	0.316µM	x	n
CC(=O)OC1CC(OC2C(O)CC(OC3C(O)CC(OC4CCC5(C)C(CCC6C5CC(O)C5(C)C(C7=CC(=O)OC7)CCC65O)C4)OC3C)OC2C)OC(C)C1OC1OC(CO)C(O)C(O)C1O (centres undefined)	0.316µM	0.206µM	u	1.41µM	0.366µM	n
C[C@H]1[C@@H](OS(=O)(=O)O)C[C@@H]2C[C@H]([C@@H](O)c3cc(=O)[nH]c(=O)[nH]3)NC3=NC[C@H]1N32	10µM	x	n	2.51µM	2.06µM	n
CCOC(=O)[C@]12Cc3ccccc3[C@H]1N(C(C)C)C(=O)c1ccccc12	u	20.6µM	x	x	u	x
Cc1cccc(NC(=O)Oc2ccc(Cl)c3cccnc23)c1	x	n	n	u	n	2.82µM
O=C(c1sc2ccccc2c1Cl)N1CCC2(CC1)OCCO2	n	n	n	n	n[9.24 µM]	n
COc1cc(C2c3cc4c(cc3CC3COC(=O)C32)OCO4)cc(OC)c1OC (centres undefined)	n	0.231µM	u	u	0.366µM	n
C/C(=C\c1ccc(N(C)C)cc1)[N+](=O)[O-]	31.6µM	6.31µM	x	u	11.2µM	10µM
CC(C(=O)c1ccccc1)N(C)C (centres undefined)	n	x	n	x	x	x
CC12CCC(O)CC1CCC1C2CCC2(C)C(C3=CC(=O)OC3)C(O)CC12O (centres undefined)	u	1.64µM	u	10µM	u	n
OC(CNCc1ccccc1)c1ccc(Cl)cc1 (centres undefined)	n	n	n	n	n	n
CCCCCn1c(NC(=O)c2ccco2)c(C(=O)OCC)c2nc3ccccc3nc21	u	11.6µM	n	20µM	9.2µM	15.8µM
CCOC(=O)[C@]12Cc3c(cc(OC)c(OC)c3OC)[C@H]1N(C1CCCCC1)C(=O)c1ccccc12	6.31µM	2.91µM	8.91µM	x	3.26µM	x
CCCC1=Nc2cc(C(=O)NCCCN(CC)CC)ccc2Sc2ccccc21	31.6µM	x	u	u	x	n
CCOC(=O)NC(C)(C)Cc1ccc(Cl)cc1	n	x	n	x	x	x
SMILES	ATXN2 expr inh	HT1080 IDH1KD tx	ATXN viability	TGFb SMAD3 inh	HT1080-NT tox	HepG2 viability
COc1cccc(-n2c(SCC(=O)c3ccc(Cl)cc3)nc3c([nH]c4ccccc43)c2=O)c1	n	x	n	u	x	n
CC(=O)N1CCN(c2ccc(OC[C@@H]3CO[C@@](Cn4ccnc4)(c4ccc(Cl)cc4Cl)O3)cc2)CC1	x	x	x	u	x	n
CC(C)CNC(=O)c1c(N)n(Cc2ccc3c(c2)OCO3)c2nc3ccccc3nc12	u	16.4µM	n	15.8µM	20.6µM	n
Cc1cc([N+](=O)[O-])c2ccccc2[n+]1[O-]	x	8.2µM	x	0.501µM	6.51µM	n
CCc1ccc(CNC(=O)C2CCN(C(=O)c3ccc(-n4c(C)cc5ccccc54)s3)CC2)cc1	x	x	x	u	x	n
CC1=CC2OC3CC4OC(=O)C=CC=CC(C(C)O)OCC(O)C5(C)OC5C(=O)OCC2(CC1O)C4(C)C31CO1 (centres undefined)	0.112µM	x	u	0.159µM	0.366µM	n
CCOC(=O)[C@]12Cc3ccc(C)cc3[C@H]1N(C1CCCCC1)C(=O)c1cc(OC)ccc12	3.98µM	3.26µM	4.47µM	x	4.11µM	x
CCOc1cc2c(cc1OCC)-n1cccc1C(c1ccc(F)cc1)NC2 (centres undefined)	n	n	n	u	n	n
CCCCC[C@H]1CCCCC[C@H](O)C[C@@H](O)[C@H](O)/C=C/C(=O)O1	n	n	n	x	n	x
O=C(Cc1c(O)c2ccccc2oc1=O)c1ccc(F)cc1	n	n	u	n	n	n
C[C@H]1COC(=O)[C@H](Cc2ccc(F)cc2)CC/C=C/C[C@@H](CC(=O)N(CCO)Cc2ccccc2)C(=O)N1	n	n	u	u	n	n
CCc1ccccc1Nc1nn2c(=O)c3ccc(C(=O)Nc4cc(C)cc(C)c4)cc3nc2s1	u	x	u	n	x	n
